KDM5B inhibitor – KDM5B demethylase inhibition. Q9UGL1. KDM5B demethylase, FDH-coupled NADH fluorescence (FDH is formaldehyde dehydrogenase). Potency, µM (top dose mostly 57.7 µM), hits mostly inhibitors. hit rate 2.6% among 220,000. AID 1347165; active means well fitted inhibition curve with a large enough effect; further: 0% is about no effect; nearly all actives have a fitted effect of over 70% in size
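Measured: NADH fluorescence change, 30 min, RT. System: KDM5BΔAP 200 nM final, H3K4me3 peptide, α-KG, Fe(II), ascorbate, NAD⁺ plus FDH, pH 7.5 HEPES. Compounds: titrated, 10 min pre-incubation with enzyme.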
* marks the source's active call; other numbers are inactive results; i = inactive. This is one part of a sample in which hits are shown more often than they occur. Potency means the concentration at half of the fitted maximal effect.

SMILES | KDM5B inhibitor
O=C(NC1CCCCC1)C1(c2cccc(Cl)c2)CCC1 | i
CC(C)(C)c1ccc(C(=O)Nc2c(N3CCCC3)c3ccccc3oc2=O)cc1 | i
COCCNC(=O)c1ccc2c(c1)N(C)C(CC(=O)NCCO)CO2 (stereo not given) | 28µM*
Cn1cc(CN2CCN(c3ccc(C#N)cn3)CC2)c(-c2ccccc2)n1 | i
Fc1ccc(/C=N/Nc2ccc(Cl)c(Cl)c2)cc1F | i
COc1ccc(Cl)cc1-c1ccc2c(c1)C(=O)N1C[C@@H](NS(=O)(=O)c3ccc(F)cc3)C[C@H]1C(=O)N2 | 32µM*
COc1ccc2c(C)cc(SCC(=O)NCc3ccc(C)cc3)nc2c1 | i
CN(C)S(=O)(=O)c1cccc(NC(=O)c2ccccc2Oc2ccccc2)c1 | i
O=C(Nc1ccc2ncnc(N3CCCCC3)c2c1)c1cncc(Br)c1 | 28µM*
Cn1ccc2c(C(=O)NCc3cccnc3)nc(-c3ccc(F)cc3)cc21 | i
CCn1cc(Cl)c(C(=O)N2CCc3c(nc4cc(-c5ccccc5)[nH]n4c3=O)C2)n1 | 25µM*
COc1ccc(C2=C(O)C(=O)N(Cc3ccco3)C2c2ccc(C(C)C)cc2)cc1 (stereo not given) | i
CCOCCOC1CCN(C(=O)c2cc(-c3cccc(OC)c3)n[nH]2)CC1 | i
COc1ccc(-c2onc(C)c2C(=O)NCc2cccc(OC)c2)cc1 | i
O=C(Cc1c[nH]c2ncc(-c3cccnc3)cc12)NCc1ccccc1 | i
CCn1ccnc1CN(C)Cc1cn(Cc2ccccc2)nc1-c1ccc2c(c1)OCO2 | i
Cc1ccc2nc(C)c(C(=O)NCC(=O)Nc3c(C)cccc3C)cc2c1 | i
CCOc1ccccc1NC(=O)Cn1cccc1-c1nc(-c2ccc(F)cc2)no1 | i
CC(C)CC(NC(=O)C1CCCCC1)C(=O)NCCc1ccccc1 (stereo not given) | i
CN(C)S(=O)(=O)c1ccc(Cl)c(C(=O)NCc2ccnc(N3CCCC3)c2)c1 | i
Cc1cc(C)c(CNC(=O)c2nc(-c3cncnc3)cc3c2ccn3C(C)C)c(=O)[nH]1 | 32µM*
CC(=O)Nc1ccc(S(=O)(=O)N2C[C@@H]3C[C@H](C2)c2ccc(-c4ccccc4C)c(=O)n2C3)cc1 | 25µM*
O=C(c1ccc(Cl)cc1)N1CCC([C@@H]2CNC[C@H]2CO)CC1 | i
CC(=O)N1CC(CO)C2(CCN(Cc3c[nH]c4ccccc34)CC2)C1 (stereo not given) | i
CN1CCN(c2cc(=O)c3ccnc(-c4cn[nH]c4)c3o2)CC1 | 28µM*
SMILES | KDM5B inhibitor
CNC(=O)N1C[C@@H](CN(C)C)[C@H](NC(=O)c2cccn2C)C1 | i
COc1ccc(CNC(=O)C2=C(c3ccccc3)c3cc(Cl)ccc3S(=O)(=O)N2C)cc1 | i
Cc1ccc(C#N)c(N2CCCC(c3nnc(Cn4cccn4)n3C)C2)n1 (stereo not given) | 28µM*
COC(=O)c1cccc(NC(=S)N[C@H]2CO[C@H]3[C@@H]2OC[C@H]3OC(=O)Nc2cccc3ccccc23)c1 | i
CCOC(=O)CCCNC(=O)CCl | i
COc1ccccc1Cn1c(C(C)NC(=O)c2ccco2)nc2ccccc21 (stereo not given) | i
O=C(NCCc1nnc2ccc(NCc3ccccc3Cl)nn12)c1ccccc1 | i
COc1ccc(-c2cc(-c3ccncc3)cn3cncc23)cc1 | 40µM*
COc1ccc(N(Cc2cccs2)C(=O)Cn2nnc(-c3ccccc3C)n2)cc1 | i
Clc1ccc(-c2nn3c(-c4ccc5ccccc5n4)nnc3s2)cc1 | i
Fc1ccc(-c2nnc(N3CCOCC3)c3ccccc23)cc1F | i
CC(C)NC(=O)c1ccc(Cl)cc1 | i
O=C(NC1CCOC2(CCOCC2)C1)c1ccc(Cl)s1 (stereo not given) | i
COC(=O)c1oc(CN2CCCC2c2ccsc2)cc1C (stereo not given) | i
CC(C)(Oc1nn(CC2CCOCC2)c2ccccc12)C(=O)NCc1ccncc1 | i
COc1cccc(CN2Cc3nc(-c4cccc(NC(C)=O)c4)ccc3OCC2=O)c1 | i
O=C(Cn1ccn2nc(-c3ccc(F)cc3)c(CO)c2c1=O)Nc1cc(F)cc(F)c1 | i
CCOC(=O)C1(Cc2ccc(F)cc2F)CCCN(C(=O)c2cccnc2SC)C1 (stereo not given) | i
O=C(c1cccc(O)c1)N1CC(COc2ccccc2)C2(C1)CN(C(=O)c1cn[nH]c1)C2 (stereo not given) | i
CC(C)Cc1nnc(NC(=O)c2cc(=O)c3ccccc3o2)s1 | i
Cc1cc(C)c(CNC(=O)c2nc(-c3cccnc3)cc3c2ccn3C(C)C)c(=O)[nH]1 | i
CCC(NC(=O)c1ccc2nc(-c3ccc(F)cc3)cn2c1)c1cccnc1 (stereo not given) | 28µM*
CC(C)(C)c1ccc(C(=O)NCC(=O)NC2CCCC2)cc1 | i
COc1ccc(S(=O)(=O)Oc2ccc3c(c2)O/C(=C\c2ccc(OC)cc2OC)C3=O)cc1 | i
C=C(C)Cn1c(SCC(=O)O)nc2c1c(=O)n(C)c(=O)n2C | i
FC(F)(F)c1cccc(N/N=C/c2cccs2)c1 | i

Source: PubChem BioAssay (National Center for Advancing Translational Sciences (NCATS))
